Compound activity: PubChem BioAssay, NMMLSC
Compounds with a hit are over-represented: about 1.2% of the library has one in this group of screens.
RGS4-Gao reg: modulators of RGS4 binding to Galphao, primary screen, biochemical, multiplexed bead flow cytometry. Guanine nucleotide-binding protein G(o) subunit alpha (Homo sapiens), P09471. actives lie on both sides. binding response (% of control), % at 10 µM. 0.33% of 220,000 active. AID 1415, 2008; in the data active means binding response below about 49% or above about 150%; inactive means in between;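 further: fluorescent Galphao activated with aluminum fluoride binding bead-coupled RGS4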
Target sequence (P09471 whole entry, looked up): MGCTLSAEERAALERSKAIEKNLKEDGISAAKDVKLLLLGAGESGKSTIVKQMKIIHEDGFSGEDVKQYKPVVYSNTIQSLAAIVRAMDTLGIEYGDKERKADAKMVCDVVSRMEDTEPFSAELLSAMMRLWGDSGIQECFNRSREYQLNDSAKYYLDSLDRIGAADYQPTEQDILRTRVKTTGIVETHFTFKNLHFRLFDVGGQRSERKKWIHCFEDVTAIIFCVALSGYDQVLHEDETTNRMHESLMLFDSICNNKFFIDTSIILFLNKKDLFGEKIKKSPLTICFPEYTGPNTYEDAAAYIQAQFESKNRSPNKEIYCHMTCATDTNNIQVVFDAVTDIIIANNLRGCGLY
GSH bead fluor: compound fluorescence on glutathione beads, profiling panel, artefact control, biophysical, 488/530 nm, flow cytometry | fluorescence (KMESF) at 10 µM | GSH beads flow cytometry, compound fluorescence 488/530 nm; active compounds read high | 0.25% of 190,000 active | AID 1776, 2009; in the data active means fluorescence above about 89;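 further: glutathione beads carrying GST-tagged Bcl family fusion proteins plus one bare bead set; values are compound well signal with DMSO vehicle wells as background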
Avidin bead fluor: green autofluorescence of compounds with avidin beads – biophysical, 488/530 nm, flow cytometry, artefact control, profiling panel. compound fluorescence 488/530 nm; active compounds read high. fluorescence (KMESF) at 10 µM. 0.38% of 220,000 active; in the data active means fluorescence above about 47
RGS8-Gao reg: RGS8-Galphao binding modulators, primary screen, biochemical, multiplexed bead flow cytometry | actives lie on both sides | response (percent of control binding), % at 10 µM | 0.34% of 220,000 active | AID 1423, 2008; in the data active means response below about 60% or above about 140%; inactive means in between;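 further: Galphao activated as the GDP aluminium fluoride complex binding bead-coupled RGS8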
RGS16-Gao: modulators of RGS16 binding to Galphao, primary screen, biochemical, human proteins, multiplexed bead flow cytometry | Regulator of G-protein signaling 16 (Homo sapiens) + Guanine nucleotide-binding protein … | bead-based flow cytometry RGS16-Galphao binding, fluorescence; actives lie on both sides | binding response (% of control), % at 10 µM | 0.38% of 220,000 active | AID 1441, 2008;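 further: Galphao activated by GDP with aluminum fluoride before binding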
RGS7-Gao: RGS7-Galphao binding modulators, primary screen, biochemical, multiplexed bead flow cytometry | actives lie on both sides | binding response (% of control), % at 10 µM | AID 1439, 2008 | 0.35% of 220,000 active | Guanine nucleotide-binding protein G(o) subunit alpha (Homo sapiens), P09471; in the data active means binding response below about 49% or above about 150%; inconclusive means no clear call, values can overlap the other calls; inactive means in between;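 further: fluorescent Galphao held in activated GDP-AlF4 state binding bead-coupled RGS7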
RGS-Gao: modulators of RGS–Galpha-o binding, primary screen, biochemical, multiplexed beads, flow cytometry, RGS4/7/8/16/19 | 99% of 1,600 active | RGS4–Galpha-o binding response, % at 10 µM | AID 1504, 2009 | shares compounds with RGS16-Gao | multiplexed bead flow cytometry;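 further: fluorescently labeled Galpha-o bound to GDP with aluminium fluoride binding biotinylated RGS beads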
Biotin-avidin: disruption of biotin probe capture by avidin, counter-screen for RGS protein interaction modulators, biochemical, flow cytometry, bead-based. shares compounds with RGS16-Gao. streptavidin beads, fluorescein-biotin binding. inhibition, % at 10 µM. 1,700 tested, under 10 active. AID 1783, 2009;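 active means inhibition above 50%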;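 further: median green fluorescence of gated singlet beads compared with DMSO control wells; 0% = DMSO wells and 100% = complete loss of bead fluorescence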
RGS8-Gao confirm: RGS8-Galphao binding modulators, confirmation, biochemical, multiplexed bead flow cytometry, single concentration; shares compounds with RGS16-Gao; bead-based flow cytometry RGS8-Galphao binding, fluorescence; actives lie on both sides; binding response (% of control), % at 10 µM; 3% of 1,700 active; AID 1836, 2009; in the data active means binding response below about 72% or above about 130%; inactive means in between;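 further: Galphao activated as GDP AlF4 complex before binding bead RGS8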
RGS7-Gao confirm: RGS7-Galphao binding modulators, confirmation, biochemical, multiplexed bead flow cytometry, single concentration; 7.8% of 1,700 active; response (percent of control binding), % at 10 µM; bead-based flow cytometry RGS7-Galphao binding; actives lie on both sides; shares compounds with RGS16-Gao; in the data active means response below about 75% or above about 130%; inactive means in between;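 further: fluorescent Galphao activated with GDP and aluminum fluoride binding bead-coupled RGS7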
RGS16-Gao conf: modulators of RGS16-Galphao protein binding, confirmation, biochemical, single concentration, multiplexed bead flow cytometry; shares compounds with RGS16-Gao; bead-based flow cytometry; actives lie on both sides; AID 1838, 2009; 4% of 1,700 active; response (% of control binding), % at 10 µM; in the data active means response below about 74% or above about 130%; inactive means in between;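 further: Galphao activated as the GDP aluminium fluoride complex binding bead-coupled RGS16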
RGS4-Gao single: modulators of RGS4-Galphao protein binding, confirmation, biochemical, single concentration, multiplexed bead flow cytometry | shares compounds with RGS16-Gao | actives lie on both sides | binding response (% of control), % at 10 µM | 4% of 1,700 active | AID 1840, 2009; in the data active means binding response below about 74% or above about 130%; inactive means in between
RGS19-Gao conf: regulators of RGS19-Galphao binding, confirmation, biochemical, single point, multiplexed bead flow cytometry. shares compounds with RGS16-Gao. bead-based flow cytometry RGS19-Galphao binding; actives lie on both sides. response (percent of control binding), % at 10 µM. 5% of 1,700 active; in the data active means response below about 50% or above about 160%; inactive means in between;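 further: 100% = no compound control and 0% = blank background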
Target sequence (P09471 whole entry, looked up): as above
Target sequence (P49795 whole entry, looked up): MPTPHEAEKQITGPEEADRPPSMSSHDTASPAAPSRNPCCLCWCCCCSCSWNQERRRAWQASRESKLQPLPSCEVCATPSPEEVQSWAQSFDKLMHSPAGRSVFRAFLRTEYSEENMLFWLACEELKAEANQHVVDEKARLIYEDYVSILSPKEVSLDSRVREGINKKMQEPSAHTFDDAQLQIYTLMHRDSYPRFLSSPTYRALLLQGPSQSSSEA
* marks the source's active call; other numbers are inactive results; [ ] = dose if it differs, or a comment. Unless noted, how the calls were made is not given here.

Screening CCOCC(O)CS(=O)Cc1ccccc1 (stereo not given) returned RGS4-Gao reg 104, GSH bead fluor 15, Avidin bead fluor 8, RGS8-Gao reg 105, RGS16-Gao 111 and RGS7-Gao 101.
For CCOc1ccc(-c2nnc(-c3ccc(OC)cc3)o2)cc1 the results were RGS4-Gao reg 24*, GSH bead fluor 10, Avidin bead fluor 2, RGS8-Gao reg 14*, RGS16-Gao 11*, RGS7-Gao 18*, Biotin-avidin 0, RGS8-Gao confirm 99, RGS7-Gao confirm 92, RGS16-Gao conf 95, RGS4-Gao single 94 and RGS19-Gao conf 94.
O=C(Nc1ccccc1[N+](=O)[O-])C1(c2ccccc2)CCOCC1 was read as RGS4-Gao reg 141, GSH bead fluor 23, Avidin bead fluor 202*, RGS8-Gao reg 97, RGS16-Gao 110, RGS7-Gao 334*[activator], RGS-Gao 141*, Biotin-avidin 2, RGS8-Gao confirm 98, RGS7-Gao confirm 91, RGS16-Gao conf 95, RGS4-Gao single 96 and RGS19-Gao conf 89.
Screening Cc1ccc(CN2CCNC(=O)C2CC(=O)N2CCN(c3ncccn3)CC2)o1 (stereo not given) returned RGS4-Gao reg 100, GSH bead fluor 12, Avidin bead fluor 10, RGS8-Gao reg 100, RGS16-Gao 99 and RGS7-Gao inconclusive.
O=C(Nc1ccc(-c2nc3ccccc3[nH]2)cc1)c1ccc2c(c1)OCO2 was read as RGS4-Gao reg 99, GSH bead fluor 15, Avidin bead fluor 10, RGS8-Gao reg 101, RGS16-Gao 98 and RGS7-Gao 100.
For O=C(Nc1ccc([N+](=O)[O-])cc1)Nc1ccc(Cl)cc1F the results were RGS4-Gao reg 11*, GSH bead fluor 24, Avidin bead fluor -2, RGS8-Gao reg 4.4*, RGS16-Gao -52, RGS7-Gao -4.6*, Biotin-avidin 0, RGS8-Gao confirm 100, RGS7-Gao confirm 102, RGS16-Gao conf 102, RGS4-Gao single 99 and RGS19-Gao conf 102.
Screening COc1ccc(NC(=O)/C(C#N)=C\c2ccc(N3CCOCC3)o2)cc1 returned RGS4-Gao reg 103, GSH bead fluor 13, Avidin bead fluor 15, RGS8-Gao reg 99, RGS16-Gao 102 and RGS7-Gao 102.
Cc1ccc(C2=N/C(=C/N3CCOCC3)C(=O)O2)cc1 was read as RGS4-Gao reg 92, GSH bead fluor 30, Avidin bead fluor 9, RGS8-Gao reg 86, RGS16-Gao 53 and RGS7-Gao 93.
For CC1(C)Cc2ccccc2-c2nnc(-c3ccc4ccccc4n3)n21 the results were RGS4-Gao reg 78, GSH bead fluor 17, Avidin bead fluor 5, RGS8-Gao reg 74, RGS16-Gao 19*, RGS7-Gao 85, RGS-Gao 78*, Biotin-avidin 1, RGS8-Gao confirm 104, RGS7-Gao confirm 101, RGS16-Gao conf 106, RGS4-Gao single 105 and RGS19-Gao conf 93.
Cc1ccc(NC(=O)CN(C)S(=O)(=O)c2cccc3cccnc23)cc1 was read as RGS4-Gao reg 100, GSH bead fluor 20, Avidin bead fluor 4, RGS8-Gao reg 74, RGS16-Gao 130 and RGS7-Gao 64.
For CCOC(=O)C1CCCN(C(=O)C(C)Oc2ccc(Cl)cc2Cl)C1 (stereo not given) the results were RGS4-Gao reg 101, GSH bead fluor 38, Avidin bead fluor 7, RGS8-Gao reg 102, RGS16-Gao 105 and RGS7-Gao 102.
Screening CC(C)(C)NC(=O)c1cccc(NC(=O)c2ccc(NC(=O)c3ccco3)cc2)c1 returned RGS4-Gao reg 99, GSH bead fluor 29, Avidin bead fluor 10, RGS8-Gao reg 101, RGS16-Gao 100 and RGS7-Gao 102.
Screening CCOc1cc(-c2nc(C)c(C(C)=O)n2O)ccc1OCC(=O)Nc1ccc(F)cc1 returned RGS4-Gao reg 110, GSH bead fluor 10, Avidin bead fluor 64*, RGS8-Gao reg 103, RGS16-Gao 114, RGS7-Gao 158*[activator], RGS-Gao 110*, Biotin-avidin -1, RGS8-Gao confirm 93, RGS7-Gao confirm 90, RGS16-Gao conf 92, RGS4-Gao single 101 and RGS19-Gao conf 77.
`COc1ccc(C(=O)C[n+]2ccc3c(c2)nc(-c2cc(OC)c(OC)cc2OC)n3C)cc1` gave RGS4-Gao reg 75, GSH bead fluor 17, Avidin bead fluor 5, RGS8-Gao reg 61, RGS16-Gao 18*, RGS7-Gao 68, RGS-Gao 75*, Biotin-avidin 1, RGS8-Gao confirm 102, RGS7-Gao confirm 105, RGS16-Gao conf 102, RGS4-Gao single 101 and RGS19-Gao conf 98.
Screening COc1ccc(CCNC(=O)/C=C/c2ccc(C)cc2)cc1OC returned RGS4-Gao reg 103, GSH bead fluor 22, Avidin bead fluor 12, RGS8-Gao reg 103, RGS16-Gao 103 and RGS7-Gao 101.
